From PubChem BioAssay AID2685 (National Center for Advancing Translational Sciences (NCATS), 2010)
Hit rate of the full screen: of about 320,000 compounds, about 2,100 (0.66%) were called active. Not shown: some 53% with an inconclusive outcome. This is one part of a sample in which actives are shown more often than they occur. Calls come from the whole dose curve; as a rule, active = well fitted inhibition curve with a large enough effect in the signal ratio, with a control signal flat (not every such curve was filed as active); inconclusive = small, poorly fitted or top-dose-only effect, or effect the other way, or a change in a side signal; inactive = flat fitted curve, though single readings scatter; the % refers to the signal ratio.

Experiment: qHTS Assay for Lipid Storage Modulators in Drosophila S3 Cells;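 for cell number change: cells counted by Cell Tracker Red CMTPX staining in the red channel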; for lipid storage change, negative = inhibition: % is set by controls: 0 for no effect and ±100 for the full control effect
Conditions: BODIPY lipid droplet fluorescence, 18-24 h, cells fed with added oleic acid; cell number change: measured here: cell count max response; series mostly up to 46.1 µM; lipid storage change, negative = inhibition: at the top concentration
Outline: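 Laser-scanning cytometry quantifies lipid droplet accumulation (500–530 nm total intensity; droplet/cell object ratio) in oleic acid-fed (400 uM added) Drosophila S3 cells treated with a concentration series. 20 uM Triacsin C defined 100% inhibition.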
Potency is the fitted concentration of half-maximal effect.

Row | Structure (SMILES) | lipid storage change, negative = inhibition | cell number change | outcome | Potency
1 | Cn1c(SCC(=O)N2CCN(c3ccccc3)CC2)nnc1-c1ccccc1 | – | 1.56% | inactive | –
2 | CCOC(=O)C(=NCCCN(C)C)NNc1ccc(Br)cc1 | 10.6% (inactive) | 23.2% | – | –
3 | Oc1ccccc1-c1nc(NCc2ccccc2)c2ccccc2n1 | -0.207% (inactive) | 2.04% | – | –
4 | CN(CC(=O)NCCN1CCN(Cc2ccccc2)CC1)S(=O)(=O)c1cccc2nsnc12 | -4.25% (inactive) | 3.2% | – | –
5 | CC1CN(Cc2ccccc2)C(C)CC1O (stereo unspecified) | 4.32% (inactive) | 13.3% | – | –
6 | NC(=NCCc1ccccc1)NS(=O)(=O)c1cccs1 | – | -0.301% | inactive | –
7 | Cc1ccc(C(CNS(=O)(=O)c2ccccc2)N2CCN(C)CC2)cc1 (stereo unspecified) | – | – | inactive [at 0.0737 µM] | –
8 | COc1ccccc1NC(=O)CCNS(=O)(=O)c1ccc2c(c1)CC(C)N2C(=O)C1CC1 (stereo unspecified) | – | 3.62% | inactive | –
9 | CSC1=NCCN1C(=O)C12CC3CC(CC(C3)C1)C2 | – | -43.3% | – | 1.3 µM (active)
10 | CCOC(=O)C1=C(COC(=O)/C=C/c2cccc(OC)c2OC)NC(=O)NC1C (stereo unspecified) | – | – | inactive | –
11 | CC(C)C(=O)N=c1sc2cccc(F)c2n1C | 21.4% (inactive) | 19.6% | – | –
12 | Nc1ncc(Br)cc1S(=O)(=O)Nc1ccccc1F | -1.29% (inactive) | – | – | –
13 | CN1CCN(c2ccccc2NC(=O)c2ccc(-c3ccccc3[N+](=O)[O-])o2)CC1 | – | -10.4% | – | 6.51 µM (active)
14 | CCCCC(C)n1[nH]c(=O)cc1N (stereo unspecified) | – | -24.5% | – | 25.9 µM (active)
15 | Cn1c(SCC(=O)Nc2ccc(Cl)cc2F)nnc1-c1ccco1 | – | 9.91% | – | 23.1 µM (active)
16 | CN1CCC(N(C)C(=O)c2ccc(Cl)c(S(=O)(=O)N3CCCCC3)c2)CC1 | – | -2.26% | – | 14.6 µM (active)
17 | Cc1nn(S(=O)(=O)N2CCOCC2)c(C)c1Br | -9.45% (inactive) | -1.55% | – | –
18 | NC(=O)Cn1cc(C(=O)C(=O)N2CCOCC2)c2ccccc21 | – | -8.62% | inactive | –
19 | N=c1c(C(=O)NCCN2CCOCC2)cc2c(=O)n3ccccc3nc2n1CCc1ccccc1 | – | 15.8% | inactive | –
20 | COC(=O)C1CCN(C(=O)C23CCC(C)(C(=O)O2)C3(C)C)CC1 (stereo unspecified) | -21.8% (inactive) | – | – | –
21 | O=C(OCc1cc(Cl)ccc1OC(F)F)c1cccnc1 | 8.44% (inactive) | 13.9% | – | –
22 | O=C(c1ccccc1)N1CCCc2ccccc21 | – | 0.741% | inactive | –
23 | Cc1cc(C)c2c(CN3CC(C)OC(C)C3)cc(=O)oc2c1C (stereo unspecified) | – | -15.5% | inactive | –
24 | COc1ccc(CCNC(=O)C2CCN(C(=O)c3ccc(Cl)cc3)CC2)cc1 | 17.4% (inactive) | -13.5% | – | –

Row | Structure (SMILES) | lipid storage change, negative = inhibition | cell number change | outcome | Potency
25 | c1ccc(CN2CCOCCOCCOCC2)cc1 | -1.95% (inactive) | -1.02% | – | –
26 | O=C(c1cc(-c2ccc(O)cc2)on1)N1CCN(c2ccc(F)cc2)CC1 | – | -16.1% | inactive | –
27 | CC12CN(S(=O)(=O)c3ccccc3)CC(C)(CN(S(=O)(=O)c3ccccc3)C1)C2 | 1.31% (inactive) | 1.2% | – | –
28 | CCCN(CCC)C(=O)Cn1c(=O)n(CCCC(=O)NCc2ccco2)c(=O)c2sccc21 | -0.536% (inactive) | 2.76% | – | –
29 | CN1CCN(C(=O)/C=C/c2ccc([N+](=O)[O-])o2)CC1 | – | -21.6% | – | 32.6 µM (active)
30 | Cc1ccsc1C(=O)Nc1ccc2c(c1)OCCO2 | 1.81% (inactive) | – | – | –
31 | Cn1c(Cn2c(=O)sc3ccccc32)nnc1SCC(=O)N1CCOCC1 | -0.98% (inactive) | 7.25% | – | –
32 | COc1cccc(-c2cc(C(=O)Nc3ccc(OC)c(OC)c3)no2)c1 | 5.84% (inactive) | -25.5% | – | –
33 | COCCOC(=O)c1c(NC(=O)CN(C)c2ccccc2)sc(C(N)=O)c1C | -6.17% (inactive) | – | – | –
34 | Cc1ccccc1C(=O)NC1CCN(CC(=O)NCc2ccc(F)cc2)CC1 | 0.998% (inactive) | 9.44% | – | –
35 | Cc1oc(/C=N/NC(=O)CN(c2ccccc2Br)S(C)(=O)=O)cc1Br | 4.78% (inactive) | 0.768% | – | –
36 | CCCC(C)c1nnc(NC(=O)C2CCCO2)s1 (stereo unspecified) | – | – | inactive | –
37 | COc1ccc(OC)c(NC=C2C(=O)OC3(CCCCC3)OC2=O)c1 | -31.6% (inactive) | -8.05% | – | –
38 | Cc1noc(C)c1COC(=O)c1cc(S(=O)(=O)N2CCOCC2)ccc1F | 16% (inactive) | 4.32% | – | –
39 | CC(=O)N1N=C(c2ccccc2)OC12CCCC2 | 1.79% (inactive) | 3.13% | – | –
40 | CCOC(=O)C1CCCCN1Cc1cc(Cl)ccc1O (stereo unspecified) | – | -14.7% | inactive | –
41 | COC(=O)CNC(=O)C12CC3(C)CC(C)(CC(C)(C3)C1)C2 | -1.63% (inactive) | -2.27% | – | –
42 | O=C(NCCO)c1cc2c([nH]c3ccccc32)c(-c2ccccc2)n1 | -0.328% (inactive) | -12.4% | – | –
43 | O=C(Nc1ccc2ccccc2c1)c1ccc(Cl)cc1Cl | 10.6% (inactive) | -1.02% | – | –
44 | O=C1[C@@H]2Cc3c([nH]c4ccccc34)C(c3ccccc3)N2C(=O)CN1C1CC1 (stereo partly specified) | – | -19.8% | – | 4.11 µM (active)
45 | Cc1ccccc1C(=O)NC1CCN(Cc2nnnn2C(C)(C)C)CC1 | 4.79% (inactive) | – | – | –
46 | COc1ccc(S(=O)(=O)N2CCC(C(=O)NCCc3ccccc3)CC2)cc1 | – | 20.5% | inactive | –
47 | O=C1Nc2ccc(S(=O)(=O)N3CCCC3C(=O)O)c3cccc1c23 (stereo unspecified) | -0.439% (inactive) | 2.18% | – | –
